Measurements: PubChem BioAssay AID651871 (Sanford-Burnham Center for Chemical Genomics, 2012)
Values joined by “and” are separate entries in the source; they are usually repeats but may differ in a detail not shown here. Identical values can stand only once.

test system: H9c2; assay: protection of cardiomyocytes from stress damage, SAR follow-up, cell-based, panel, H9c2 and HL-1, ATP luminescence, set 2 (AID 651871); details: H9c2/HL-1 cardiomyocytes, 2-deoxyglucose stress, with 2-deoxyglucose; run 9, at 79 µM (top of the series);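 further: cells exposed to stressor for 2 h before ATP readout; reference of the scale not given here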

| Compound | activity (protection/inhibition) |
| --- | --- |
| CCOC(=O)c1cccc(NC(=O)CNC(=O)c2cc(-c3cc(OC)c(OC)c(OC)c3)nc3ccccc23)c1 | 90.9% |
| COc1ccc2nc(-c3cc(OC)c(OC)c(OC)c3)cc(C(=O)NCC(=O)Nc3ccc(C(C)=O)cc3)c2c1 | 84.5% |
| COc1ccc2c(c1OC)C(=O)N1c3ccccc3C(=O)N(Cc3cccc(Cl)c3Cl)C21 (stereo not drawn) | 81.1% and 78.3% and -1.59% |
